From the supplement of paper PMC10849652
Targets with a hit are over-represented here; the source holds about 7,900 in all. About 0.6% of all pairs of compound and target were hits.

How the values were obtained:
Assay in all cases: log2 fold change, soluble protein after heating vs DMSO (PISA); higher = thermal stabilisation; K562 cells, 10 uM, 30 min; active = over 0.2 and 3.5 SD of the protein, either way, in both replicates (recomputed)
[1] = compound: C#Cc1cccc(Nc2ncnc3cc(OCCOC)c(OCCOC)cc23)c1 [erlotinib]
In short: (§1)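 K562 cells at 2×10^6 cells/mL were treated for 30 min with 10 μM compound, and aliquots were heated for 3 min over 48°C-58°C before pooling. Extraction used PBS with 0.5% NP-40 at 4°C, and soluble protein was the supernatant after 21,000xg for 90 min, measured by TMTpro 16plex LC-MS/MS with channel sums equalised. Thermal stability values, relative to control samples and from duplicates, are log2 fold changes.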

[2] = compound: C/C(=N\NC(=O)C1=CC(=CC=C1)S(=O)(=O)N2CCOCC2)/C3=C(C=CC(=C3)Cl)O
In short: as §1

[3] = compound: C1=CC(=C(C=C1Cl)C2=NC3=NC=CN=C3C(=N2)NC4=CC=NC=C4)F
In short: as §1

[4] = compound: C1=CC(=CC=C1C2=NC3=C(N2)C=C(C=C3)C(=O)N)OC4=CC=C(C=C4)Cl
In short: as §1

[5] = compound: C1=CC2=C(C=CC(=C2)/C=C\3/C(=O)NC(=NCC4=CC=CS4)S3)N=C1
In short: as §1

[6] = compound: C1=CC2=NC=CN=C2C=C1/C=C/3\C(=O)NC(=O)S3
In short: as §1

[7] = compound: C1=CC=C(C=C1)C2=NC(=C(N2)C3=CC=NC=C3)C4=CC(=C(C=C4)Cl)O
In short: as §1

[8] = compound: C1=CC=C2C(=C1)C3=NNC4=CC=CC(=C43)C2=O
In short: as §1

[9] = compound: C1CCN(C1)C(=O)NC2=CC=CC(=C2)NC3=NC=C(C(=N3)NCCC4=CN=CN4)Br
In short: as §1

[10] = compound: C1CN(CCC1(CC2=CC=C(C=C2)Cl)N)C3=NC=NC4=C3C=CN4
In short: as §1

Measured: log2 fold change

UTP4 (UniProt Q969X6)
Chain of UniProt Q969X6 (Q969X6 whole entry, looked up): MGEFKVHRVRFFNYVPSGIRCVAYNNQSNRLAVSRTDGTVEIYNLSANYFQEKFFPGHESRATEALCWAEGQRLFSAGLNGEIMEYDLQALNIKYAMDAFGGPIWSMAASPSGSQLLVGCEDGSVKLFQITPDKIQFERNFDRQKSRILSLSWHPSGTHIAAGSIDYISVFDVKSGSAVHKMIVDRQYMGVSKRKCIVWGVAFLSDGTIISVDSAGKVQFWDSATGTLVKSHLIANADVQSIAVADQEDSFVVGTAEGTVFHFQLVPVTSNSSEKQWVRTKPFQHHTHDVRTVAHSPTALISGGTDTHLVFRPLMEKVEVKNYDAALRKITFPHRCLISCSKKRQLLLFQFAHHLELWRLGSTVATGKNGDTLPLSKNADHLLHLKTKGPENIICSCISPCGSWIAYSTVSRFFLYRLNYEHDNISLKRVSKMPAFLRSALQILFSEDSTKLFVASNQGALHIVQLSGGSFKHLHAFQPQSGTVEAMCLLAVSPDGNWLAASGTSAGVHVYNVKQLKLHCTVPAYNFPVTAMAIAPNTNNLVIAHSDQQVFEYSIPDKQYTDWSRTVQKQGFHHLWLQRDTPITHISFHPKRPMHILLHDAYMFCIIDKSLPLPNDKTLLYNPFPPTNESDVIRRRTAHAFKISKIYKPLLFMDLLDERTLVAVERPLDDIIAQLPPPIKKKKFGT
inactive: [1] -0.05 | [2] -0.07 | [3] -0.009 | [4] 0.005 | [5] -0.082 | [6] 0.026 | [7] -0.022 | [8] 0.012 | [9] 0 | [10] 0.06

TMEM268 isoform 3 (UniProt Q5VZI3)
inactive: [1] -0.161 | [2] 0.061 | [3] -0.166 | [4] 0.054 | [5] 0.024 | [6] -0.138 | [7] 0.118 | [8] -0.21 | [9] 0.13 | [10] 0.045

TMTC3 (UniProt Q6ZXV5)
Chain of UniProt Q6ZXV5 (Q6ZXV5 whole entry, looked up): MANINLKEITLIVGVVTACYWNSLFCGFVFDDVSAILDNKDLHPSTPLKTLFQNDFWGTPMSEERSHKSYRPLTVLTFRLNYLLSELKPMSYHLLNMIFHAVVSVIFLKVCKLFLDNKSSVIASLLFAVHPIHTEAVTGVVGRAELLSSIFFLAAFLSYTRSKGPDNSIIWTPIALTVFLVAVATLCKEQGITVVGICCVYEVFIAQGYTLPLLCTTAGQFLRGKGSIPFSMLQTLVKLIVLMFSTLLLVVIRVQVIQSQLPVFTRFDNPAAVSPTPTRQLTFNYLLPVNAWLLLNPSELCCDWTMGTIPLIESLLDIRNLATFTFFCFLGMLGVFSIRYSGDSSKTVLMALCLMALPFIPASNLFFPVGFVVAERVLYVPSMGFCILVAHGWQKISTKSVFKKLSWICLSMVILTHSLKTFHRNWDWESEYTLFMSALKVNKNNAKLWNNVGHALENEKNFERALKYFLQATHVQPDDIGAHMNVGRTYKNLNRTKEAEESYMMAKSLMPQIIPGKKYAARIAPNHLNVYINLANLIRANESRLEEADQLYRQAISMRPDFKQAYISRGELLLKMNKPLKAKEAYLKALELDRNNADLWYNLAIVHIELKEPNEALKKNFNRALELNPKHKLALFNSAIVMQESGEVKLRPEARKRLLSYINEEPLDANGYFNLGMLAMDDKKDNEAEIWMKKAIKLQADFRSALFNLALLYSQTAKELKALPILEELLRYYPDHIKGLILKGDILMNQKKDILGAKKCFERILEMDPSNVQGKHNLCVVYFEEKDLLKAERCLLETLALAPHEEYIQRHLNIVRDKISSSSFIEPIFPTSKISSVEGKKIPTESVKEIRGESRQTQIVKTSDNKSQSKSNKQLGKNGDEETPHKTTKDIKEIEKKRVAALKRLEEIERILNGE
inactive: [1] 0 | [2] 0 | [3] 0.007 | [4] 0.023 | [5] 0.042 | [6] 0.002 | [7] 0.001 | [8] -0.001 | [9] -0.064 | [10] -0.014

UPF3B (UniProt Q9BZI7)
active: [3] -0.703
inactive: [1] -0.108 | [2] -0.149 | [4] 0.088 | [5] -0.053 | [6] -0.072 | [7] -0.019 | [8] -0.016 | [9] 0.117 | [10] -0.097

UBE3D (UniProt Q7Z6J8)
inactive: [1] -0.014 | [2] -0.018 | [3] 0.033 | [4] 0.022 | [5] 0.003 | [6] -0.076 | [7] 0.013 | [8] -0.006 | [9] -0.114 | [10] 0.079

WASHC2C, A0A096LPC5
inactive: [1] 0.095 | [2] -0.224 | [3] -0.016 | [4] -0.006 | [5] 0.204 | [6] 0.113 | [7] 0.111 | [8] -0.071 | [9] -0.069 | [10] 0.08

TPR (UniProt P12270)
Chain of UniProt P12270 (P12270 whole entry, looked up): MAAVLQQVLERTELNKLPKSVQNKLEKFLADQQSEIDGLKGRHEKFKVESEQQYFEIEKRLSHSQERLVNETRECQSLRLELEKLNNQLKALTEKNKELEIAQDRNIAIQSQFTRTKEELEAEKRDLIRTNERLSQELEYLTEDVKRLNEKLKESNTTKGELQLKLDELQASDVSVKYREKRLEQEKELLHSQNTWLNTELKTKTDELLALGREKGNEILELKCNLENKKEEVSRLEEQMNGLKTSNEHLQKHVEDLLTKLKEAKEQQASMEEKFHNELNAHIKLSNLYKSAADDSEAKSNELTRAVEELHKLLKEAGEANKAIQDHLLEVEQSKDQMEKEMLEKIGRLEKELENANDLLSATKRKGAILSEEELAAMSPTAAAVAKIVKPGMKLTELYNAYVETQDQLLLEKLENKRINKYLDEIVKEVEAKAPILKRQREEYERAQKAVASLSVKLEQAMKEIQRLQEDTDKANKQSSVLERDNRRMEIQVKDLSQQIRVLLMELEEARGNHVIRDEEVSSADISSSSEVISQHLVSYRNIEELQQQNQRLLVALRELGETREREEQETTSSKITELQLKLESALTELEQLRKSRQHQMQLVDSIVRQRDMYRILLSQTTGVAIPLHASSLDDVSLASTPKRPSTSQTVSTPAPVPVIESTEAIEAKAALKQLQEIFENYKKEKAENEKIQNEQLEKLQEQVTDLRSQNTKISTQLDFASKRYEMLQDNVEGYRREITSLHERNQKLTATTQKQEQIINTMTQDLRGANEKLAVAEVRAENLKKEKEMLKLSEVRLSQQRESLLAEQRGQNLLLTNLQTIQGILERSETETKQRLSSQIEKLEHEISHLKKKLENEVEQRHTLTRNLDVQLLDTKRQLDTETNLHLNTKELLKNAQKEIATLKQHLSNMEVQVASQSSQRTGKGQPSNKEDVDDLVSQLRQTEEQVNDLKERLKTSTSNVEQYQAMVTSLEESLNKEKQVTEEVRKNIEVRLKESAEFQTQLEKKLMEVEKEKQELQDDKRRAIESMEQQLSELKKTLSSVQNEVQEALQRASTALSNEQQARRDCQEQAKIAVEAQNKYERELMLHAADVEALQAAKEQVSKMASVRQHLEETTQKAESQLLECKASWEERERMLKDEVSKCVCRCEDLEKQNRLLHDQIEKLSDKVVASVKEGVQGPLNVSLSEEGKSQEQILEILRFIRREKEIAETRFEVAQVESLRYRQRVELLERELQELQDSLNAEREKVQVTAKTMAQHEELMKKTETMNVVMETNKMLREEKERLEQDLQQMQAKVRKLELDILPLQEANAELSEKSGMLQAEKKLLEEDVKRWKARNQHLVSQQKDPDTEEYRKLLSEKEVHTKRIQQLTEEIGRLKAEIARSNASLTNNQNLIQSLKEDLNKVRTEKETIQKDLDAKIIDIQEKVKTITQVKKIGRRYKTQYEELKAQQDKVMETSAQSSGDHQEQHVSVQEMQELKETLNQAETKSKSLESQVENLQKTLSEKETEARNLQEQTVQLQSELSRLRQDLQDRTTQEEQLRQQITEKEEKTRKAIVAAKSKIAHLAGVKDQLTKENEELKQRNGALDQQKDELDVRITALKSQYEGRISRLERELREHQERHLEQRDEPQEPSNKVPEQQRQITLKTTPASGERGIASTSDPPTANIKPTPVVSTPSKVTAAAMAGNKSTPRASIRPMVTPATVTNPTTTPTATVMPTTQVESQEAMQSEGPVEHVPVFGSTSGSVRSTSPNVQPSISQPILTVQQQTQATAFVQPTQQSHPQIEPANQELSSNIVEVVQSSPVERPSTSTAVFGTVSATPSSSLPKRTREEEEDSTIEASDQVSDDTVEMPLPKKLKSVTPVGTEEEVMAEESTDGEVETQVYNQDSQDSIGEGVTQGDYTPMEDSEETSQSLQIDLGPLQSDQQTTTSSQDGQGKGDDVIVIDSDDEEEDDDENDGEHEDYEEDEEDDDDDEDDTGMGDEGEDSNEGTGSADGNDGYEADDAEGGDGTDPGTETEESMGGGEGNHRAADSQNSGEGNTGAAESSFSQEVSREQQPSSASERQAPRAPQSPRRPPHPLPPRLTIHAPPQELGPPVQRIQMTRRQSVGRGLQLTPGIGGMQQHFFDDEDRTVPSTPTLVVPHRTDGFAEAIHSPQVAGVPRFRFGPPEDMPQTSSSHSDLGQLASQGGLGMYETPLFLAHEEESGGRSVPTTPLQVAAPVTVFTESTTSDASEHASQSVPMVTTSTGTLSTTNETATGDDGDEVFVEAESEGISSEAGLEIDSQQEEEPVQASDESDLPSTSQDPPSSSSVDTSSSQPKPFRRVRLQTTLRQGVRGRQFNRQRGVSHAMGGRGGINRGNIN
inactive: [1] -0.113 | [2] 0.023 | [3] -0.001 | [4] -0.011 | [5] -0.098 | [6] 0.174 | [7] -0.104 | [8] -0.118 | [9] 0 | [10] -0.142

TRIM28 (UniProt Q13263)
inactive: [1] 0.001 | [2] 0.077 | [3] 0.041 | [4] -0.023 | [5] -0.021 | [6] 0.018 | [7] -0.023 | [8] 0.004 | [9] -0.013 | [10] -0.026

TRAPPC3 (UniProt O43617)
Chain of UniProt O43617 (O43617 whole entry, looked up): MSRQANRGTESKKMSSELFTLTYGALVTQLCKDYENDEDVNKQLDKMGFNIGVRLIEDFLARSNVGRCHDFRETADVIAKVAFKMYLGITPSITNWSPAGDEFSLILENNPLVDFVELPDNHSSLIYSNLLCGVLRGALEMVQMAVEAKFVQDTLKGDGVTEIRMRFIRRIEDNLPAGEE
inactive: [1] -0.032 | [2] 0.102 | [3] 0.025 | [4] -0.001 | [5] 0.021 | [6] 0.069 | [7] -0.047 | [8] -0.018 | [9] 0.008 | [10] -0.077

WDHD1 (UniProt O75717)
inactive: [1] 0.007 | [2] 0.173 | [3] 0.093 | [4] -0.002 | [5] 0.026 | [6] 0.038 | [7] -0.02 | [8] -0.028 | [9] -0.031 | [10] -0.013

VRK2 (UniProt Q86Y07)
inactive: [1] 0.004 | [2] 0.014 | [3] -0.021 | [4] -0.026 | [5] -0.065 | [6] 0.011 | [7] -0.02 | [8] 0.118 | [9] 0.013 | [10] 0.072

USP24 (UniProt Q9UPU5)
inactive: [1] 0.126 | [2] -0.147 | [3] 0.101 | [4] -0.113 | [5] 0.092 | [6] 0.148 | [7] 0.141 | [8] 0.094 | [9] 0.181 | [10] 0.297

TMEM128 (UniProt Q5BJH2)
Chain of UniProt Q5BJH2 (Q5BJH2 whole entry, looked up): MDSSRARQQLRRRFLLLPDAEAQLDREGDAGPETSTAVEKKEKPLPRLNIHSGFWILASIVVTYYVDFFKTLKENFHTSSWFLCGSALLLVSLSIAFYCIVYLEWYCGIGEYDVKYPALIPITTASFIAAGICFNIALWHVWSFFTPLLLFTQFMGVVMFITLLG
inactive: [1] -0.048 | [2] 0 | [3] 0.06 | [4] 0.034 | [5] -0.437 | [6] 0.067 | [7] -0.081 | [8] -0.238 | [9] -0.182 | [10] 0.084

UBLCP1 (UniProt Q8WVY7)
active: [10] -0.262
inactive: [1] 0.03 | [2] 0.089 | [3] 0.024 | [4] -0.022 | [5] -0.029 | [6] 0.005 | [7] -0.019 | [8] 0.038 | [9] 0.035

VTA1 (UniProt Q9NP79)
inactive: [1] -0.05 | [2] 0.124 | [3] 0.07 | [4] 0.018 | [5] -0.007 | [6] 0.025 | [7] -0.02 | [8] 0.029 | [9] 0.01 | [10] -0.024

WDR18 (UniProt Q9BV38)
inactive: [1] 0.058 | [2] 0.039 | [3] 0.024 | [4] -0.015 | [5] -0.111 | [6] 0.031 | [7] -0.045 | [8] 0.011 | [9] -0.035 | [10] 0.065

TRAPPC13 isoform 5 (UniProt A5PLN9)
inactive: [1] 0.133 | [2] 0.047 | [3] -0.028 | [4] -0.047 | [5] 0.084 | [6] 0.021 | [7] 0 | [8] -0.038 | [9] -0.005 | [10] 0.009

TXN2 (UniProt Q99757)
inactive: [1] -0.035 | [2] -0.022 | [3] 0.093 | [4] -0.032 | [5] 0.086 | [6] 0.098 | [7] -0.02 | [8] 0.029 | [9] 0.029 | [10] 0.005

TOM1 isoform 2 (UniProt O60784)
inactive: [1] 0.012 | [2] 0.014 | [3] 0.107 | [4] -0.04 | [5] -0.006 | [6] -0.016 | [7] -0.053 | [8] 0.004 | [9] -0.023 | [10] 0.014

VPS28 (UniProt Q9UK41)
inactive: [1] -0.072 | [2] 0.031 | [3] 0.27 | [4] -0.011 | [5] 0.009 | [6] 0.023 | [7] 0.009 | [8] 0.001 | [9] -0.091 | [10] -0.043

USP48 isoform 8 (UniProt Q86UV5)
inactive: [1] 0.114 | [2] 0.186 | [3] 0.14 | [4] -0.033 | [5] 0.028 | [6] -0.013 | [7] 0.049 | [8] -0.049 | [9] -0.103 | [10] -0.029

TOMM20 (UniProt Q15388)
Chain of UniProt Q15388 (Q15388 whole entry, looked up): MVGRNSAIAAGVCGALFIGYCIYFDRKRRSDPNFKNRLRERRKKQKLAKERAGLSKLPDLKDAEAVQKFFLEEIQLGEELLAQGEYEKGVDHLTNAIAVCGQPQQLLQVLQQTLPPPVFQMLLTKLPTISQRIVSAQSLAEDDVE
inactive: [1] 0.073 | [2] -0.01 | [3] -0.013 | [4] 0.004 | [5] 0.012 | [6] 0.018 | [7] 0.049 | [8] -0.006 | [9] 0.007 | [10] 0.027

VPS33B (UniProt Q9H267)
inactive: [1] 0.108 | [2] 0.093 | [3] -0.039 | [4] -0.07 | [5] 0.073 | [6] 0.053 | [7] 0.019 | [8] 0.044 | [9] -0.076 | [10] -0.102

UBAP2L isoform 1 (UniProt Q14157)
inactive: [1] -0.126 | [2] 0.013 | [3] -0.003 | [4] 0.083 | [5] -0.06 | [6] -0.023 | [7] 0.04 | [8] -0.024 | [9] -0.082 | [10] 0.017

TXNL1 (UniProt O43396)
inactive: [1] -0.012 | [2] 0.096 | [3] 0.009 | [4] -0.031 | [5] -0.011 | [6] -0.018 | [7] 0.014 | [8] 0.016 | [9] -0.001 | [10] -0.077

WBP4 (UniProt O75554)
inactive: [1] 0 | [2] -0.07 | [3] 0.04 | [4] 0.009 | [5] -0.082 | [6] 0.031 | [7] -0.059 | [8] -0.055 | [9] 0.031 | [10] 0.036

UFM1 (UniProt P61960)
Chain of UniProt P61960 (P61960 whole entry, looked up): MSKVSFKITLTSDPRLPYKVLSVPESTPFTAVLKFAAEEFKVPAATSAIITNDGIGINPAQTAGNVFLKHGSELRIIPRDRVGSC
inactive: [1] 0.026 | [2] 0.072 | [3] 0.093 | [4] 0.064 | [5] -0.015 | [6] -0.002 | [7] 0.12 | [8] 0.172 | [9] -0.297 | [10] 0.088

TMEM214 (UniProt Q6NUQ4)
inactive: [1] -0.068 | [2] 0.016 | [3] -0.019 | [4] 0.001 | [5] 0.015 | [6] 0.017 | [7] -0.044 | [8] -0.025 | [9] 0.009 | [10] -0.088

VWA3B isoform 6 (UniProt Q502W6)
inactive: [1] 0.107 | [2] -0.036 | [3] 0.213 | [4] -0.057 | [5] 0.048 | [6] 0.111 | [7] -0.214 | [8] -0.049 | [9] 0.03 | [10] -0.03

UGDH (UniProt O60701)
Chain of UniProt O60701 (O60701 whole entry, looked up): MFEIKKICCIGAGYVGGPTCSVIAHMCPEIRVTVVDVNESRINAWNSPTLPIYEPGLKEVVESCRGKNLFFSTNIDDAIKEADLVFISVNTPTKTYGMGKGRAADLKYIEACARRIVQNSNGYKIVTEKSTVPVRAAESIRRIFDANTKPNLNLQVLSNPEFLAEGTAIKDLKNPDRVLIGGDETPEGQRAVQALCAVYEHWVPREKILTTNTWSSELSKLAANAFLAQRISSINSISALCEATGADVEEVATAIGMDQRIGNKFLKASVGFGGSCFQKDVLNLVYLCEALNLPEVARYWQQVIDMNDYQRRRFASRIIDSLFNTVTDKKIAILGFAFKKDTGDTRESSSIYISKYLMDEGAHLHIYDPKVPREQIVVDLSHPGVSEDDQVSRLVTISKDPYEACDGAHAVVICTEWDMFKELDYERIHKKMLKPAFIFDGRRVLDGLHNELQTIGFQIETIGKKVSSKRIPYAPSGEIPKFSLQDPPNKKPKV
inactive: [1] 0.004 | [2] 0.134 | [3] 0.128 | [4] 0.023 | [5] 0.046 | [6] -0.174 | [7] 0.017 | [8] 0.043 | [9] -0.063 | [10] 0.009

UFL1 (UniProt O94874)
inactive: [1] 0.06 | [2] 0.075 | [3] 0.037 | [4] -0.03 | [5] 0.021 | [6] 0.021 | [7] 0.069 | [8] 0.096 | [9] -0.012 | [10] -0.101

TP53BP1 isoform 2 (UniProt Q12888)
inactive: [1] -0.011 | [2] 0.019 | [3] -0.017 | [4] -0.001 | [5] 0.012 | [6] 0.043 | [7] -0.024 | [8] -0.078 | [9] -0.057 | [10] -0.077

TMEM173 (UniProt Q86WV6)
inactive: [1] 0.028 | [2] 0.018 | [3] -0.012 | [4] -0.078 | [5] 0.068 | [6] 0.019 | [7] -0.044 | [8] -0.032 | [9] 0.02 | [10] -0.05
